D2 ag-1: activates the human D2 dopamine receptor | HEK293 T-REx D2 cells, calcium flux agonist mode | activation, % at 2 µM | actives 0.53% (n = 340,000);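 active means activation over 3 SD above normal in the single-dose calcium agonist read, cut at about 30% in these data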; further: 0% is about no effect
Target sequence (P14416 whole entry, looked up): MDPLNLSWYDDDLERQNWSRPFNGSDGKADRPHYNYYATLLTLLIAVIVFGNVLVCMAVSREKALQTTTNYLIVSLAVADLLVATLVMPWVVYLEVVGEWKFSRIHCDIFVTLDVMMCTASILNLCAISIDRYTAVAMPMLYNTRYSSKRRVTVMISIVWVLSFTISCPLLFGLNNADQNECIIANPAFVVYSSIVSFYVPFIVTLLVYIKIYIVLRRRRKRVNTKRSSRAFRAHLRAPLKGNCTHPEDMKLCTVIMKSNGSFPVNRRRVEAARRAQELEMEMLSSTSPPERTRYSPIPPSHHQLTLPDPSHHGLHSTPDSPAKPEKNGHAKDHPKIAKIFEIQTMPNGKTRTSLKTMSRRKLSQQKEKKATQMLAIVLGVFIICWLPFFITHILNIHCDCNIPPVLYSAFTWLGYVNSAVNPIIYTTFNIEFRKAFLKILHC
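Calcium-flux readout, 1 cycle/sec over 180 s following compound pin transfer, in inducible HEK293 Trex D2 cells (force-coupled); dopamine controls included. Positive calcium responses during this window marked compounds as potential agonists.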
D2 PAM-1: positively modulates the human D2 dopamine receptor allosterically. P14416. HEK293 T-REx D2, calcium flux, EC20 dopamine potentiation. potentiation, % at 10 µM. actives 0.34% (n = 340,000). AID 485347;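 active means potentiation over 3 SD above the plate norm, cut at about 30% in these data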; further: 0% is about no effect
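Primary screen. Calcium kinetics in induced HEK293 T-REx D2 cells: compound pre-addition 180 s, EC20 dopamine, 180 s more.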
D2 ag-2: agonists of human D2 dopamine receptor (beta-arrestin); P14416; activation, % (test concentration not listed); DiscoveRx PathHunter D2 beta-arrestin, luminescence, 90 min; 100% = 57 uM dopamine signal; actives 0.084% (n = 360,000); AID 624465; in the data active means activation above about 40%; inconclusive means between about 15% and that limit
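Agonist mode: compounds alone added to overnight-plated D2 PathHunter cells for 90 min at 37 C, with 57 uM final dopamine (EC100) defining full response. Beta-arrestin recruitment detected by chemiluminescent reagent, read after 1 h at ambient temperature.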
D2 antag: D2 dopamine receptor (human) antagonism. P14416. HEK293 TREx D2 cells, calcium flux, dopamine EC80. inhibition, % at 10 µM. actives 2% (n = 340,000); in the data active means inhibition above about 30%; inactive means below that, where a call was filed; further: 0% is about no effect
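HEK293 T-REx D2 cells, tet-induced, calcium dye no-wash. Cpd pintool add, 180 s kinetic, then EC80 DA, 180 s kinetic. Ca flux read.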
D2 PAM-2: positive allosteric modulators of human D2 dopamine receptor; actives 0.23% (n = 360,000); P14416; potentiation, % (concentration not given with the values); DiscoveRx D2 beta-arrestin cells, luminescence, 90 min; 100% = 57 uM dopamine signal; AID 624464; in the data active means potentiation above about 50%; inconclusive means mostly about 30% to 49%
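D2 cells co-treated with compound plus 50 nM dopamine (EC20) for 90 min at 37 deg C to detect potentiation. Beta-arrestin recruitment was read as enzyme-fragment luminescence after 1 h at ambient temperature. Full response was set by 57 uM dopamine.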
Starred values were filed as active, the others as inactive; ? = inconclusive; . = not tested or not shown. In the library only some 2.4% were active in any assay of this set; here they are far more common.

SMILES	D2 ag-1	D2 PAM-1	D2 ag-2	D2 antag	D2 PAM-2
CCCCCn1c(=O)[nH]c2cc(C(=O)N3CCN(Cc4ccc5c(c4)OCO5)CC3)ccc2c1=O	37.7*	-17.3	4.5	13.7	-8.8
CCN(CC)c1ccc2cc(-c3nc4ccccc4[nH]3)c(=O)oc2c1	104.2*	-13.5	5.3	76.3*	17.0
CC1CCC(C(C)C)C(OC(=O)COC(=O)c2cc(O)ccc2N)C1 (stereo not drawn)	-1.3	0.4	?	4.9	92.8*
CC(=O)Nc1c(Cl)c2c(c(Cl)c1Br)-c1ccc(Cl)cc1C2	.	.	0.6	.	-1.2
CN(CC(=O)Nc1cccc(S(=O)(=O)N2CCCCC2)c1)Cc1ccc(F)cc1	0.0	-17.5	-0.5	32.0*	-14.7
Fc1ccc2nc(-c3ccccc3)ccc2c1	.	.	-2.9	.	-7.2
O=C(Nc1cccnc1)c1ccc2snnc2c1	-1.5	5.7	2.1	35.4*	-13.0
CCCc1nc2c(=O)n(C)c(=O)nc-2n(C)n1	0.4	-2.1	54.3*	-6.4	29.9
CCOc1ccc(S(=O)(=O)N2CCN(S(=O)(=O)c3ccc(C(C)=O)cc3)CC2)cc1	-0.2	7.6	-6.2	35.7*	-1.9
CC(C)(C)OC(=O)N1CCC(c2c(C(=O)NCCN3CCCC3)cnn2-c2ccc(Cl)cc2)CC1	0.9	5.4	.	.	.
CC(C)N(C(=O)CSc1nc2ccccc2n1Cc1ccccc1)C(C)C	-1.0	36.0*	-5.6	-24.7	-17.4
Cc1ccc(C)c(Cn2ncc3ccccc32)c1	-1.0	41.3*	-3.8	-19.3	-4.0
O=C(CSc1cn(CC(=O)N2CCCCC2)c2ccccc12)Nc1ccccc1F	-0.5	-7.3	.	.	.
Cc1ccccc1-c1ccnc2c(-c3ccc(F)cc3)c(C)nn12	.	5.8	.	.	.
CCOC(=O)c1c(C)oc2c1c(C(c1ccncc1)N1CCOCC1)c(O)c1ccccc12 (stereo not drawn)	0.0	.	7.9	-7.3	69.2*
Cc1cc(C)cc(Nc2cc(C)nc3nc(-c4ccco4)nn23)c1	-5.5	-5.4	.	.	.
C=CCNC(=O)Nc1cc(Cl)ccc1OC	0.7	-12.5	-4.1	38.4*	-8.5
COc1ccc2[nH]c(C(=O)Nc3ccc(C)c(F)c3)cc2c1	-0.8	11.6	-0.6	-14.6	-3.1
O=S(=O)(c1ccccc1)N1CCN(S(=O)(=O)N2CCCCC2)CC1	-1.1	8.6	2.4	37.8*	-5.1
Cc1ccccc1C(=O)NC1CCN(C(=O)N2CCOCC2)CC1	0.0	35.7*	-1.0	12.4	-3.2
CCc1cccc(OCC(=O)Nc2ccc(S(=O)(=O)Nc3cc(C)nc(C)n3)cc2)c1	-0.8	1.3	.	.	.
COc1ccc(NC(=O)CSCc2cc(=O)c3cc(C)ccc3[nH]2)cc1	0.1	-1.4	.	.	.
COc1ccc(C(=O)NNc2ncnc3c2cnn3-c2ccc(C)cc2C)cc1	-1.0	-4.6	.	.	.
CC[C@H](C)[C@H](NC(=O)CNC(=O)COc1cc2c(c3oc(=O)cc(C)c13)CCC(C)(C)O2)C(=O)O	0.3	-14.3	2.3	-20.8	1.4
COc1ccccc1OCCC(=O)OCC(=O)Nc1ccc(Br)cc1F	1.8	-20.8	-2.6	41.1*	-15.0
SMILES	D2 ag-1	D2 PAM-1	D2 ag-2	D2 antag	D2 PAM-2
CN(C)S(=O)(=O)N1CCCN(S(=O)(=O)N(C)C)CC1	0.9	42.0*	-1.8	-6.4	-10.1
Cc1oc2c(C)c(O)ccc2c(=O)c1-c1ccc2ccccc2n1	-0.3	-4.3	-2.7	43.9*	-14.8
CC(=O)NCCNc1nc2c(-c3cccc(C)c3)nnn2c2ccc(Cl)cc12	0.4	-7.0	.	.	.
Cc1ccc(CCNC(=O)C(NS(=O)(=O)c2ccc3c(c2)oc(=O)n3C)C(C)C)cc1 (stereo not drawn)	-0.1	-1.0	.	.	.
Cc1nc2c3ccccc3n(CCN3CCCCC3)c2s1	-1.2	4.2	.	39.6*	.
O=C(O)/C=C/C(=O)Nc1ccc2nccnc2c1	0.8	6.4	-1.6	5.5	-0.8
O=C(N(Cc1ccccc1)c1ccccn1)C12CC3CC(CC(C3)C1)C2	3.9	-7.2	7.6	-3.7	-2.1
CC(C)(C)OC(=O)N1CCC[C@H]1C(=O)Nc1ccc(C#N)cc1	0.3	-7.5	-5.2	62.7*	-6.0
CCCCNCCCOc1cc(Cl)ccc1Cl	-0.3	-19.2	-3.7	56.0*	-19.3
Cc1ccc(-n2nnc3c(sc4nc(C)c(C)cc43)c2=O)cc1Cl	.	1.4	.	.	.
COc1ccc(Cl)cc1NC(=O)Nc1cccc([N+](=O)[O-])c1C	0.5	-25.8	-4.7	66.3*	-57.1
Cn1c2ccc(F)cc2c2nnc(SCCN3CCOCC3)nc21	-0.1	3.4	-2.7	35.3*	-12.9
CCOc1ccc(CCNC(=O)c2ccc3c(c2)c(C)c(C)n3C)cc1	-0.3	-0.1	.	.	.
COCCCn1c(SCC(=O)NC2CCCCC2)nnc1-c1ccncc1	1.9	-3.6	-3.9	1.1	?
FC(F)(F)c1cc(-c2cccc(Br)c2)nc2ncnn12	.	5.3	.	.	.
CC(=O)Nc1sc(N/N=C\c2ccc(O)cc2)nc1-c1cccs1	-1.4	12.8	6.7	-16.9	14.0
Cc1[nH]nc2c1C(c1ccc(F)cc1)C1=C(CC(C)(C)CC1=O)N2 (stereo not drawn)	22.8	30.4*	-1.6	18.7	-13.2
Nc1cc(=O)nc(SCC(=O)N2CCN(c3ccccc3)CC2)n1-c1ccccc1	12.7	-1.6	-0.2	5.6	-9.0
COc1ccc(CCNCCC(c2ccccc2)c2ccccc2)cc1OC	.	.	-5.2	.	-46.0
Cc1c(Cl)cccc1NC(=O)Nc1nnc(N(C)C2CCCCC2)s1	17.3	-4.7	.	.	.
O=C1C(Cl)=C(NCCc2ccccc2)C(=O)c2ccccc21	.	.	1.9	.	-16.4
CN=c1scc(-c2cccs2)n1/N=C/c1ccccc1O	-1.4	26.6	-3.3	0.0	-33.7
Nc1ccc2c(c1)Cc1cc([N+](=O)[O-])ccc1-2	46.8*	-7.9	-6.6	13.1	-12.3
O=C(O)c1cccnc1C(=O)N1CCc2c([nH]c3ccccc23)C1C(F)(F)F (stereo not drawn)	-2.3	6.0	4.2	-15.9	-51.7
Cc1cccc(C)c1OCC1CNC(=O)O1 (stereo not drawn)	0.1	3.5	0.1	36.1*	-0.4
CN(Cc1ccccc1)C(=O)Cc1ccccc1	0.5	16.9	-0.7	2.0	-0.2
COC(=O)c1cc(CNC(=O)c2ccc(S(=O)(=O)N(C)c3ccccc3)cc2)ccc1OC	0.3	-25.1	-0.8	74.1*	-11.2
Brc1ccccc1-c1nnc(COc2cccc3cccnc23)o1	0.6	0.2	7.5	38.3*	19.7
Cc1noc(Cn2c(=O)c3ccccc3n(CC(=O)Nc3ccccc3C(F)(F)F)c2=O)n1	.	12.9	.	.	.
